The whole screen tested about 69,000 compounds, of which about 950 (1.4%) showed an effect of 50% or more. This excerpt belongs to a sample that is enriched for strong results.
system: Mycobacterium tuberculosis; experiment: Cornell M. t heat shock assay; assay type: functional, organism-based; design: dose or concentration left out as unconfirmed; further: in the data most compounds retested in dose-response had high values

| SMILES | Percent Effect [%] |
| --- | --- |
| Cc1ncsc1C(=O)NCCn1nc(C2CCNC2)c2cccnc21.Cl (stereo not drawn) | -3.491 |
| Cc1ccn(-c2ccccc2NCc2cscn2)n1 | -34.26 |
| Cc1cc(Cc2cccc(C(F)(F)F)c2)cc(C2CCCNC2)n1 (stereo not drawn) | 52.39 |
| CCc1c(C)nc(-n2nc(C3CC3)cc2NC(C)=O)[nH]c1=O | -4.817 |
| CCN(CC(=O)NC(C)C)C(=O)c1ccc(-c2ccsc2)nc1C | -31.64 |
| Cn1cnc2c1CCN(Cc1csc(-c3ccccc3F)n1)C2 | 47.56 |
| O=C(c1ccccc1)N1C[C@@H]2CC[C@H](C1)N(S(=O)(=O)c1cccnc1)C2 | -19.46 |
| Cn1ccc(C(=O)N2C[C@H]3CCC[C@@]3(COCc3cccnc3)C2)n1.O=C(O)C(F)(F)F | -13.25 |
| Cl.Cl.c1ccc(COC[C@@H]2CCC[C@@]23CNCCO3)nc1 | 33.86 |
| Cc1ccc2nnc(C(=O)NCC3CCCC3)nc2c1 | 103.3 |
| Cc1[nH]/c(=N/C(=O)Cn2nc(N3CCOCC3)ccc2=O)sc1C | -6.271 |
| COCC1CN(Cc2cnn(C)c2)Cc2nn(C)cc21.O=C(O)C(F)(F)F (stereo not drawn) | -8.537 |
| CS(=O)(=O)NC[C@]12COC[C@H]1CN(CC1CCCC1)C2.O=C(O)C(F)(F)F | -15.72 |
| CCc1cnc(N2CCC3(CCN(Cc4cccc(C)c4)C3=O)C2)nc1 (stereo not drawn) | -25.62 |
| CCc1cc(NCCN2CCNC2=O)n2nc(C)c(C)c2n1 | -8.001 |
| COc1ccc(C(=O)N2Cc3cc(C)ccc3OCC2CN(C)C)cc1.Cl (stereo not drawn) | -9.159 |
| Cc1occc1C(=O)NCC(=O)NCCOc1ccc2c(c1)CCC2 | 50.55 |
| CN(Cc1cccnc1)[C@@H]1CN(C(=O)CC2CC2)[C@@H]2CCCO[C@H]12.O=C(O)C(F)(F)F.O=C(O)C(F)(F)F | -21.3 |
| CSc1ccc(CN2C[C@@H]3CC[C@@](O)(c4ccc(C)cn4)[C@@H]3C2)cc1 | 28.36 |
| O=C(NCc1ccco1)c1cc(N2CC[C@@H](O)C2)ccn1 | 1.104 |
| COCC(=O)NCc1cc(=O)n2c(n1)CN(CC1CCOC1)CCC2.O=C(O)C(F)(F)F (stereo not drawn) | -14.54 |
| CN(C)[C@@H]1CCN(C(=O)c2ccsc2)[C@H]1Cc1cnn(C)c1 | 4.524 |

| SMILES | Percent Effect [%] |
| --- | --- |
| CC(C)CN1C[C@H](COCc2ccccc2)Oc2ncccc2C1=O | 61.32 |
| O=C(O)C(F)(F)F.O=C1CC(c2cccnc2)C2(CCN(S(=O)(=O)C3CC3)CC2)N1 (stereo not drawn) | -6.88 |
| CN1CCCC(c2cncc(C(=O)NCc3ccccc3Cl)n2)C1.O=CO (stereo not drawn) | 5.616 |
| CC(C)Cc1ncc2c(n1)CN(c1nccc(N(C)C)n1)C2 | 7.671 |
| Cc1cnc(CNc2c(F)cccc2-n2cccn2)o1 | 105 |
| COc1ccc(-c2cc3cccn(CC(=O)N4CCOCC4)c-3n2)cc1 | -34.2 |
| Cc1ccccc1Oc1ncccc1CNS(=O)(=O)N(C)C | -10.74 |
| c1csc(N2CCCN(Cc3noc(C4CC4)n3)CC2)n1 | -6.96 |
| Cc1cc(NC(=O)Cn2nc(C)c(C#N)c2N)ccc1Br | -21.12 |
| CC[C@@H]1N(Cc2ccncc2)CCC[C@]12CCC(=O)N2CCOC.O=C(O)C(F)(F)F.O=C(O)C(F)(F)F | -19.31 |
| Cc1noc(C)c1CCC(=O)N1CCN(CCn2cccn2)CC1 | -5.618 |
| CN(C)C(c1ccccn1)[C@H]1CC[C@H](CNC(=O)C2CCCC2)CC1 (stereo partly drawn) | 5.9375 |
| Cc1cc(NCCO)nc(-c2ccccc2O)n1 | 5.939 |
| Cn1cc(N2CC3(COCCN(Cc4ccccn4)C3)OCC2=O)cn1.O=C(O)C(F)(F)F (stereo not drawn) | -20.33 |
| CS(=O)(=O)N[C@@H]1CN(C(=O)c2cccnc2)[C@@H]2CCCO[C@@H]21.O=C(O)C(F)(F)F | -22.75 |
| O=S(=O)(NCCCN1CCCC1)c1cc(F)cc(F)c1 | -10.46 |
| CC(C)(C)c1cc(CN2C[C@H]3CC[C@@H]2CN(Cc2ccccn2)C3)n[nH]1 | 99.23 |
| CC(Cn1cccn1)NCc1csc(-c2ccsc2)n1 (stereo not drawn) | 22.32 |
| CCn1c(CN(C)C)nnc1C1CCN(c2nccc(NC)n2)CC1 | -31.54 |
| COCCNC(=O)Cn1c(-c2ccc(F)cc2)nc(C)c(CCO)c1=O | 29.85 |
| Cc1nnc(N2CC[C@H]3C[C@H](C(=O)N4CCOCC4)O[C@H]3C2)s1.O=C(O)C(F)(F)F | 5.897 |
| Cc1noc(CNc2c(N3CCCC3)cccc2N2CCCC2)n1 | 25.1 |

| SMILES | Percent Effect [%] |
| --- | --- |
| c1ccc(-c2nc(CNCCn3cccn3)cs2)cc1 | 37.88 |
| CC(CCSc1ccccc1)N1CCN(C(=O)c2cccs2)CC1 (stereo not drawn) | 96 |
| CCN1CCN(CCCNC(=O)c2cc3ccc(C)cc3nc2C)CC1 | -11.33 |
| O=C(NC1CCCC1)c1nc2c(o1)CN(C(=O)CO)C2 | 10.14 |
| CCn1nc(C)cc1C(=O)N1C[C@H]2CCC[C@@]2(COc2ccccn2)C1.O=C(O)C(F)(F)F | -22.73 |
| O=C(c1cocn1)N1C[C@@H]2COC[C@]2(COc2cccnc2)C1 | 75.2 |
| Cc1cnn(CC2CN(Cc3nc4ccccc4c(=O)[nH]3)CCO2)c1 (stereo not drawn) | 8.669 |
| CCCN1CCN(Cc2cc(Cl)cc(Cl)c2)[C@H]2CS(=O)(=O)C[C@H]21 | 31.79 |
| Cc1nnc(CSc2n[nH]c(-c3ccccn3)n2)o1 | 13.15 |
| Fc1ccc(CN2CCC3(CC2)CC(c2cccnc2)CO3)cc1.O=C(O)C(F)(F)F.O=C(O)C(F)(F)F (stereo not drawn) | -26.17 |
| Cc1nc2c(c(NCc3nc4ccccc4s3)n1)CCNCC2 | 105.4 |
| O=C(O)C(F)(F)F.c1cc(CN2CCc3c(nnn3CC3CC3)C2COCC2CC2)co1 (stereo not drawn) | -36.71 |
| C[C@H]1CN(CC2CCOCC2)C[C@@]12CCN(Cc1cccnc1)C2=O.O=C(O)C(F)(F)F.O=C(O)C(F)(F)F | 4.288 |
| O[C@@H]1CN(CC2=Cc3cc(Cl)ccc3OC2)CC[C@H]1N1CCCCCC1 | 85.47 |
| CCOC(=O)c1n[nH]cc1-c1cncn1CCCn1nc(C)cc1C.Cl | 8.544 |
| C[C@@H]1CN(Cc2c[nH]c(CC3CCCC3)n2)CC[C@]1(C)O | -1.066 |
| Cc1ccc(N2CC[C@H]3C[C@H](C(=O)NCc4ccco4)O[C@@H]3C2)cc1.O=C(O)C(F)(F)F | 4.102 |
| O=C(O)C(F)(F)F.O=C(O)C(F)(F)F.c1cncc(-c2ccc3c(c2)CCC32CCN(Cc3nccs3)CC2)c1 | 74.6 |
| O=C(O)C(F)(F)F.O=C(O)C(F)(F)F.O=C1[C@@H]2CCN(Cc3ccoc3)C[C@@H]2OCCN1Cc1cccnc1 | -189.5 |
| Cl.NC(CNS(=O)(=O)Cc1cccc2cccnc12)c1ccccc1 (stereo not drawn) | -15.27 |
| O=C(O)C(F)(F)F.O=C(O)C(F)(F)F.O=C(c1ccnnc1)N1CCN2C[C@H](OCc3cccnc3)C[C@H]2C1 | -1.051 |
| c1cnnc(NCC2CN(CCN3CCCCC3)CCO2)c1 (stereo not drawn) | 4.077 |

| SMILES | Percent Effect [%] |
| --- | --- |
| Cc1ccc(N2Cc3cnn(C)c3C(COCC3CC3)C2)nn1.O=C(O)C(F)(F)F.O=C(O)C(F)(F)F (stereo not drawn) | 49.24 |
| Cc1cc(NC(=O)CCc2ccsc2)n(C)n1 | 89.31 |
| Cc1ccc(C2NC(=O)c3cc(C(C)C)sc3N2)cc1 (stereo not drawn) | 19.82 |
| CN(C)CCn1c2c(ccc1=O)CC(NCc1cnn(C)c1)CC2.O=C(O)C(F)(F)F.O=C(O)C(F)(F)F (stereo not drawn) | 21.9 |
| CCS(=O)(=O)N1CCOCC2(CCN(c3ccccn3)C2)C1.O=C(O)C(F)(F)F (stereo not drawn) | -24.76 |
| CCN(Cc1cccc2c1OCO2)CC1CCCO1 (stereo not drawn) | -23.06 |
| CN(C)CC(=O)N1CCc2sc(C(=O)N3CCN(C)CC3)cc21 | 17.23 |
| O=C(O)C(F)(F)F.O=C(c1cccc(F)c1)N1C[C@H]2CN(Cc3ccccn3)C[C@H]2C1 | -10.41 |
| COCCN(Cc1cc(O)nc2ccccc12)C(=O)NC(C)C | 104.4 |
| O=C(O)C(F)(F)F.O=C(O)C(F)(F)F.O=C(O)C(F)(F)F.c1ccc(N2CC3(CCN(Cc4cccnc4)C3)C2)nc1 | -1.371 |
| CC(C)(C)c1nc(CN2CCCC2c2nnc3ccccn23)no1 (stereo not drawn) | 0.5342 |
| COCC1CN(CC2CC2)Cc2nn(CC3CC3)cc21.O=C(O)C(F)(F)F (stereo not drawn) | -19.88 |
| CC1c2ncc(CN3CCN(C)CC3)n2CCN1Cc1ccsc1.O=C(O)C(F)(F)F.O=C(O)C(F)(F)F.O=C(O)C(F)(F)F (stereo not drawn) | -30.83 |
| Cc1nc(CN2CCCC(N(C)c3cnc4ccccc4n3)C2)no1 (stereo not drawn) | 68.17 |
| Cc1cnn(CC2CCCN2CC(=O)Nc2cc(C(C)(C)C)no2)c1 (stereo not drawn) | 73.93 |
| O=C(O)C(F)(F)F.O=C(c1ccncn1)N1CCC[C@]2(C[C@H](Oc3ncccc3F)CO2)C1 | -22.98 |
| Cl.Fc1ccc(F)c(CN2CCC(c3cc4ncccc4cn3)CC2)c1 | 103.6 |
| O=C(O)C(F)(F)F.O=C(O)C(F)(F)F.O=C1CO[C@@H]2CN(CC3CCOCC3)C[C@H]2N1Cc1ccncc1 | -5.107 |
| CSCCC1c2nc[nH]c2CCN1Cc1cc(Cl)ccc1O (stereo not drawn) | 106.2 |
| CCN(Cc1ccc(C(C)=O)cc1)CC1CCOCC1 | 5.377 |
| Cc1ccc(C2(CN3CCN(Cc4cn(C)nc4C)CC3)CC2)cc1.Cl | 5.814 |
| O=C(O)C(F)(F)F.O=C(O)C(F)(F)F.c1cncc(-c2nnn3c2COCC(CNCC2CCOCC2)C3)c1 (stereo not drawn) | -15.79 |
